# Bioassay records as filed in PubChem BioAssay.
# PfHsp90 set2: growth inhibition of PfHsp90-expressing yeast, primary screen, antimalarial PfHsp90 inhibitor project, S. cerevisiae, BacTiter-Glo luminescence, single point, set 2; BacTiter-Glo ATP, 48 h; yeast lacking PDR1 and PDR3 efflux regulators; inhibition, % at 9.4 µM; 310,000 tested, 0.32% active;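 active = every replicate shows inhibition above about 80%, whatever the replicate mean, limit read from the data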;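 note: 0% = DMSO neutral controls and 100% = 20 µM radicicol positive controls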
# tim10-1 inh: growth inhibitors of tim10-1 mutant yeast, primary screen, luminescence, uHTS; S. cerevisiae tim10-1 ts strain growth, BacTiter-Glo, 24 h; inhibition, % at 20 µM; 330,000 tested, 2.2% active; AID 463190, 2010;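 active = inhibition of at least 40%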;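 note: mutant grown at 25 °C; 0% = DMSO wells with yeast and 100% = wells holding no yeast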
# tim23-1 inh: growth inhibitors of tim23-1 mutant yeast, primary screen, luminescence, uHTS. S. cerevisiae tim23-1 growth, BacTiter-Glo luminescence, 24 h. inhibition, % at 20 µM. 330,000 tested, 1.3% active. AID 463212, 2010;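 active = growth inhibition of the mutant yeast at or above 50%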;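 note: temperature-sensitive mutant grown at 25 °C; plate controls were DMSO-treated mutant yeast for no effect and medium wells lacking yeast for full effect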
# TIM10 inh: growth inhibitors of isogenic TIM10 control yeast, primary screen, counter-screen for tim10-1 yeast inhibitor project, luminescence, uHTS; S. cerevisiae TIM10 strain growth, BacTiter-Glo luminescence, 24 h; inhibition, % at 10 µM; 330,000 tested, 1.4% active; AID 463195, 2010;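 active = inhibition of 40% or more at the single tested concentration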;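 note: wild-type TIM10 isogenic control strain grown at permissive 25 °C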
# Mot1-301 SUMO: yeast Mot1-301 growth rescue at high temperature, primary screen, SUMOylation pathway inhibitor project, S. cerevisiae, ATP luminescence, 38.5C; growth rescue, % at 18.8 µM; S. cerevisiae Mot1-301 growth rescue; percent above DMSO median, 100 means doubled; 320,000 tested, 1% active;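 active = every valid replicate shows activation above 250% relative to neutral control wells; inactive = the rest, any valid replicate at or below 250%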;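 note: OY570 slx delta 5 strain wells were the positive control but not used for scaling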
# tim10-1 confirm: growth inhibitors of tim10-1 mutant yeast, confirmation, single concentration, luminescence, S. cerevisiae; shares compounds with tim10-1 inh; S. cerevisiae tim10-1 ts strain growth, BacTiter-Glo, 24 h; inhibition, % at 20 µM; 7,400 tested, 56% active;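 active = inhibition of yeast growth at or above a set limit in either of two repeat tests at 20 µM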;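 note: tim10-1 mutant grown at permissive 25 °C to find synthetic lethal compounds; 0% = DMSO yeast wells and 100% = medium wells without yeast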
# TIM10 conf: growth inhibitors of wild-type TIM10 yeast, confirmation, counter-screen for tim10-1 synthetic lethality project, single concentration, luminescence, S. cerevisiae | shares compounds with TIM10 inh | S. cerevisiae tim10 strain growth, BacTiter-Glo luminescence, 24 h | inhibition, % at 10 µM | 4,600 tested, 63% active;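 active = inhibition of yeast growth at or above a set limit in either of two replicates at 10 µM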;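 note: this counterscreen used the strain with wild-type TIM10; 0% = yeast with DMSO and 100% = medium wells lacking yeast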
# The depositor's hits bear a star; · = no result given. This is a sample that favours compounds with a hit; in the whole collection about 4.4% have one here.
SMILES,PfHsp90 set2,tim10-1 inh,tim23-1 inh,TIM10 inh,Mot1-301 SUMO,tim10-1 confirm,TIM10 conf
CCn1c(C)c(/C=N/Nc2nc3ccccc3s2)c2ccccc21,·,48.2*,20.8,42.5*,·,25.2,27.3
CCn1nc(NC(C)=O)c2cc3cccc(C)c3nc21,-31.6,10.2,4.5,15.4,-4.6,·,·
CCc1cccc(NC(=O)CN(c2ccc(C)cc2)S(=O)(=O)c2c(C)noc2C)c1,6.7,48.8*,35.2,32.7,101.4,36.4*,·
COc1ccc(-c2cc(-c3ccccc3O)[nH]n2)cc1OC,·,17.4,25.1,29.0,26.0,·,·
Fc1ccc(N2CCN(c3nc(CN4CCOCC4)nc4scc(-c5ccccc5)c34)CC2)cc1,-9.2,54.8*,48.6,40.5*,159.3,33.8*,33.9*
COc1ccc(O)c(C2=Nc3ccccc3N=C(c3ccccc3)C2)c1,-14.5,11.3,-1.1,11.1,38.3,·,·
CC(C)c1ccc(N2C(=O)CC(Sc3nc4ccccc4o3)C2=O)cc1 (centres undefined),·,52.5*,30.2,53.0*,30.2,46.3*,41.0*
O=C(Nc1cccc2ccccc12)c1nn(C23CC4CC(CC(C4)C2)C3)cc1[N+](=O)[O-],5.4,40.5*,47.5,40.6*,-4.2,31.9*,13.7
CC(=O)c1ccc(N2CCN(C(=S)NCCCN(C)C)CC2)cc1,·,1.3,0.4,-5.2,-4.7,·,·
O=[N+]([O-])c1cccnc1N1CCC(c2cc(-c3cccc(C(F)(F)F)c3)n[nH]2)CC1,0.6,43.2*,-4.3,51.9*,164.6,29.8*,-16.6
COCCN(C(=O)CCC(=O)Nc1cc(C)on1)C(C(=O)NC1CCCC1)c1ccccc1C (centres undefined),10.6,-5.8,12.6,10.3,-5.7,·,·
N/C(=N\OC(=O)c1cccnc1)c1ccc(Cl)cc1Cl,-2.2,43.8*,40.7,40.6*,17.6,41.0*,21.1
CCN1C(=O)/C(=C\c2nc3ccccc3c(=O)n2-c2ccccc2)c2ccccc21,5.0,42.2*,49.7,43.4*,-16.5,33.0*,18.3
CCOC(=O)c1c(S(=O)(=O)NCC(=O)Nc2ccc(F)cc2F)c(C)n(C)c1C,3.5,3.2,-10.6,4.4,-3.4,·,·
COC(=O)[C@@]1(C)[C@H]2C(=O)N(Cc3ccccc3)C(=O)[C@H]2[C@H]2CN=C(SCC(=O)c3ccccc3)N21,7.8,11.9,38.2,2.9,·,·,·
CCN1C(=O)c2ccc(C(=O)NCc3ccco3)cc2C1=O,11.9,-22.4,-12.3,1.9,-7.3,·,·
CCCCN(CC)CCCNC(=O)c1cn(C)c2ccc(S(=O)(=O)N(C)C3CCCCC3)cc2c1=O,10.3,14.6,4.9,-5.9,-2.7,·,·
CCCCc1ccc(NC(=S)N2CCCC(C)C2)cc1 (centres undefined),12.0,43.5*,36.1,44.6*,20.2,28.9,31.4*
Cc1nn(-c2ccccc2)c2c1C(c1ccco1)C(C#N)=C(N)O2 (centres undefined),-0.7,7.1,24.3,8.5,0.1,·,·
CC1(C)CC(=O)C=C(Nc2cccc(F)c2)C1,6.0,-23.6,-0.4,4.8,-9.4,·,·
Cc1ccc(Oc2nnc(-c3ccccc3)c3ccccc23)cc1,10.7,51.1*,40.6,41.0*,7.8,41.2*,50.3*
COc1cc(/C=N/NC(=O)C(=O)/C=C2\NC3(CCCC3)Cc3ccccc32)ccc1O,-25.7,52.0*,45.1,46.9*,-16.7,22.4,3.8
C[C@@H]1CC[C@@]2(O[C@@H](CCO)C[C@@H](O)[C@@H]2O)O1,-15.1,-7.3,10.8,-4.2,-1.5,·,·
NS(=O)(=O)c1ccc(N=C2C(=O)Nc3ccccc32)cc1,-11.4,15.0,11.1,-1.7,0.6,·,·
COc1ccc(Nc2nc(-c3ccc4c(c3)NC(=O)CO4)cs2)cc1,-20.0,40.0,40.4,46.2*,16.8,30.7*,46.3*
SMILES,PfHsp90 set2,tim10-1 inh,tim23-1 inh,TIM10 inh,Mot1-301 SUMO,tim10-1 confirm,TIM10 conf
C=CCOn1c(=O)c(-c2ccc(F)cc2)[n+]([O-])c2ccccc21,4.1,14.3,3.5,11.1,·,·,·
CN1CCN(S(=O)(=O)c2ccc3ccccc3c2)CC1,1.9,-14.1,-1.7,7.9,-25.0,·,·
CN1/C(=C\C(=S)Nc2ccccc2)C(C)(C)c2ccccc21,2.1,50.9*,33.7,48.5*,-1.0,47.2*,55.6*
COc1cc2c(cc1NC(=O)c1ccncc1)oc1ccccc12,22.2,45.9*,-13.8,42.2*,289.8,25.1,47.0*
CC1CCCCC1NC(=O)CNC(=O)c1cccs1 (centres undefined),12.5,-19.0,-3.1,-0.2,-4.0,·,·
Cc1ccc(S(=O)(=O)N2CCCOC2CNC(=O)C(=O)NCCN2CCOCC2)cc1 (centres undefined),-0.8,0.4,-1.5,5.9,0.5,·,·
Cc1cccc(-n2cc(CN(C)Cc3nccn3C)c(-c3cccc(F)c3)n2)c1,11.4,43.2*,45.8,44.9*,-11.1,23.8,43.5*
O=C(NC12CC3CC(CC(C3)C1)C2)c1ccccc1O,9.2,50.4*,31.6,49.0*,71.7,50.8*,48.0*
CCC1CCCCN1CCCNC(=O)Cn1c2ccccc2c2nc(=O)cc(C)n21 (centres undefined),24.3,8.7,17.5,-4.6,8.3,·,·
S=C(NCCCc1ccccc1)Nc1ccccc1Cl,16.5,49.4*,29.5,52.3*,28.1,38.2*,40.7*
O=C(/C=C/c1ccc(Cl)cc1Cl)c1ccc[nH]1,-4.1,46.8*,18.4,54.3*,63.0,39.0*,39.8*
S=c1[nH]nc(COc2ccccc2)n1/N=C/c1ccc(Br)s1,-19.9,47.3*,43.1,46.2*,·,33.8*,49.0*
O=C(CSCc1ccc(Br)cc1)N=Nc1c(O)[nH]c2ccccc12,-1.6,44.9*,45.3,43.0*,3.3,40.1*,33.5*
CCOC(=O)C(C(=O)OCC)C(Nc1ccccc1)c1ccccc1 (centres undefined),-12.4,60.8*,36.7,42.8*,-10.5,50.4*,-19.3
CCOC(=O)C1CCCN(C(=O)c2ccc(-c3ccc([N+](=O)[O-])cc3)o2)C1 (centres undefined),13.7,57.9*,46.1,45.8*,12.5,66.3*,57.6*
COc1ccc2nc(-c3ccccc3)cc(C(=O)OCC(=O)N3CC(C)OC(C)C3)c2c1 (centres undefined),17.1,29.4,36.7,20.0,-2.9,·,·
